The full data set covers some 7,900 targets. This sample favours those with a hit. About 0.6% of all pairs of compound and target were hits.
Experiments:
Test in all cases: log2 fold change, soluble protein after heating vs DMSO (PISA); higher = thermal stabilisation; K562 cells, 10 uM, 30 min; active = over 0.2 and 3.5 SD of the protein, either way, in both replicates (recomputed)
[1] = biological target: ZEB2 (UniProt O60315)
How it was run: (§1)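 K562 cells at 2×10^6 cells/mL were exposed to 10 μM compound for 30 min, then aliquots were heated for 3 min across 48°C-58°C, pooled, and extracted in PBS containing 0.5% NP-40 at 4°C. The supernatant after 21,000xg for 90 min was taken as soluble protein and measured by TMTpro 16plex LC-MS/MS with channel sums equalised. Thermal stability is reported relative to control samples, with values from duplicates. Fold changes are given on a log2 scale.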

[2] = biological target: ZER1 (UniProt Q7Z7L7)
How it was run: as §1

[3] = biological target: ZFAND5 (UniProt O76080)
How it was run: as §1

[4] = biological target: ZFAND6 (UniProt Q6FIF0)
How it was run: as §1

[5] = biological target: ZFP91 (UniProt Q96JP5)
How it was run: as §1

[6] = biological target: ZFPL1 (UniProt O95159)
How it was run: as §1

[7] = biological target: ZMAT2 (UniProt Q96NC0)
How it was run: as §1

[8] = biological target: ZMYM1 (UniProt Q5SVZ6)
How it was run: as §1

[9] = biological target: ZMYM3 (UniProt Q14202)
How it was run: as §1

[10] = biological target: ZNF143 (UniProt P52747)
How it was run: as §1

[11] = biological target: ZNF217 (UniProt O75362)
How it was run: as §1

[12] = biological target: ZNF239 (UniProt Q16600)
How it was run: as §1

[13] = biological target: ZNF277 (UniProt Q9NRM2)
How it was run: as §1

[14] = biological target: ZNF511 isoform 1 (UniProt Q8NB15)
How it was run: as §1

[15] = biological target: ZNF512 (UniProt Q96ME7)
How it was run: as §1

[16] = biological target: ZNF579 (UniProt Q8NAF0)
How it was run: as §1

[17] = biological target: ZNF609 (UniProt O15014)
How it was run: as §1

[18] = biological target: ZNF622 (UniProt Q969S3)
How it was run: as §1

[19] = biological target: ZRANB2 (UniProt O95218)
How it was run: as §1

[20] = biological target: ZNF580 (UniProt Q9UK33)
How it was run: as §1

Measured: log2 fold change

ZNF277, sequence (Q9NRM2 whole entry, looked up): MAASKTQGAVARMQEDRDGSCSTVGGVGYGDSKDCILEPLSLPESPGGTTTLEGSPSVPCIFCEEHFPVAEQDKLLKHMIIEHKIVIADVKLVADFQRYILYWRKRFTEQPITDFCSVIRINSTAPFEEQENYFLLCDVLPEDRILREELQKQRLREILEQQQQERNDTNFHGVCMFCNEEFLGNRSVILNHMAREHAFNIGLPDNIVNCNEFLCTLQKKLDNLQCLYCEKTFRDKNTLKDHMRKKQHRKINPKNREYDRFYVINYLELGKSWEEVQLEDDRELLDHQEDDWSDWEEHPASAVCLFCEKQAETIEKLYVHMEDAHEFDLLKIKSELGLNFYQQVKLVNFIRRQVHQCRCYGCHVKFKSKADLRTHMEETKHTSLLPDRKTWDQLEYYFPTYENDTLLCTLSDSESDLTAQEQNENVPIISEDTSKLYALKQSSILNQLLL
ZFAND5, sequence (O76080 whole entry, looked up): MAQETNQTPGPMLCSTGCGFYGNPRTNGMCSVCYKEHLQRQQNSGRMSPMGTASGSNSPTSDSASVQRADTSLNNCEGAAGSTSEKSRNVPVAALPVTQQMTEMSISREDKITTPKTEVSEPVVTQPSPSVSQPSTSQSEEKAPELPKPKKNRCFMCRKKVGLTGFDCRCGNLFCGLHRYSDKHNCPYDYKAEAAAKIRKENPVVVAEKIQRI
ZRANB2, sequence (O95218 whole entry, looked up): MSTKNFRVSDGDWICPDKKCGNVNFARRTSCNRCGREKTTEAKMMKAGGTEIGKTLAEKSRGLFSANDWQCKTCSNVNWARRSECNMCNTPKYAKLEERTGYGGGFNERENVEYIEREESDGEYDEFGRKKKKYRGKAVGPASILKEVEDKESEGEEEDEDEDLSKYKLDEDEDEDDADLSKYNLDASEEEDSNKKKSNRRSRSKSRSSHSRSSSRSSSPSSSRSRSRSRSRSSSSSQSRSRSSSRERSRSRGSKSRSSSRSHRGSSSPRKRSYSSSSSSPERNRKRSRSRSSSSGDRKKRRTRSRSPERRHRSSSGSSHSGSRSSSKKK
ZNF580, sequence (Q9UK33 whole entry, looked up): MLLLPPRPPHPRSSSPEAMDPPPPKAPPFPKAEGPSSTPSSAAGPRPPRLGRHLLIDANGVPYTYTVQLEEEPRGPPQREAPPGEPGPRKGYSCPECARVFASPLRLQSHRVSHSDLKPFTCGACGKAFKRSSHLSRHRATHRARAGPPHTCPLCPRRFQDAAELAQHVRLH
ZNF143, sequence (P52747 whole entry, looked up): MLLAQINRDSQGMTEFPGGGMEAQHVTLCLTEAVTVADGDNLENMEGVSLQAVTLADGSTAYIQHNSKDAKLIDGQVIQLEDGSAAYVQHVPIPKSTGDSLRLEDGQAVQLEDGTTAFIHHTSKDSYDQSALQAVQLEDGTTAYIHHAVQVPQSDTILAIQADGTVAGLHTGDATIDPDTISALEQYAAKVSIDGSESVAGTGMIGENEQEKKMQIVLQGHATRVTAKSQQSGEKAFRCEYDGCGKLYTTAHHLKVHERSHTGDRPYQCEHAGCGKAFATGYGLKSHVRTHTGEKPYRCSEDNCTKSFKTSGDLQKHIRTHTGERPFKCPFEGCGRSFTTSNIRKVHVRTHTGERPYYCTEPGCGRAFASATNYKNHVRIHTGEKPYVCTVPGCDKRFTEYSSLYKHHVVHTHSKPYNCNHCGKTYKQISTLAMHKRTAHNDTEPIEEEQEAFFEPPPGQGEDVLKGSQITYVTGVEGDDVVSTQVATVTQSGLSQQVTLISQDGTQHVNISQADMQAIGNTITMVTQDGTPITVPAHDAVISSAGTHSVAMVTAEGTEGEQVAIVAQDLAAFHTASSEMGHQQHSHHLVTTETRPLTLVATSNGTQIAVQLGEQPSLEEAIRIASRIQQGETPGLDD
ZNF622, sequence (Q969S3 whole entry, looked up): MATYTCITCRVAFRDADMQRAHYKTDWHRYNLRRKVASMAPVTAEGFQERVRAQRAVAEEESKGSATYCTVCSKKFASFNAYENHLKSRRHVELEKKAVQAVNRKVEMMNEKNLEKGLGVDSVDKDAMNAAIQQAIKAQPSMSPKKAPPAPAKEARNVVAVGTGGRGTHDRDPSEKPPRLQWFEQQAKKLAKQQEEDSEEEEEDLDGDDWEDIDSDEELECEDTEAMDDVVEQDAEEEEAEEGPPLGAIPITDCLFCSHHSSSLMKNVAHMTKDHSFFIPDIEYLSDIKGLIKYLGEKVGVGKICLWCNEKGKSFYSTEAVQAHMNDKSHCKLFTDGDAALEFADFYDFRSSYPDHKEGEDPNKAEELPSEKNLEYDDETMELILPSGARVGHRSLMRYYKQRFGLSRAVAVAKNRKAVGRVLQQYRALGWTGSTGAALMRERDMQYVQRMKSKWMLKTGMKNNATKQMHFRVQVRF
ZEB2, sequence (O60315 whole entry, looked up): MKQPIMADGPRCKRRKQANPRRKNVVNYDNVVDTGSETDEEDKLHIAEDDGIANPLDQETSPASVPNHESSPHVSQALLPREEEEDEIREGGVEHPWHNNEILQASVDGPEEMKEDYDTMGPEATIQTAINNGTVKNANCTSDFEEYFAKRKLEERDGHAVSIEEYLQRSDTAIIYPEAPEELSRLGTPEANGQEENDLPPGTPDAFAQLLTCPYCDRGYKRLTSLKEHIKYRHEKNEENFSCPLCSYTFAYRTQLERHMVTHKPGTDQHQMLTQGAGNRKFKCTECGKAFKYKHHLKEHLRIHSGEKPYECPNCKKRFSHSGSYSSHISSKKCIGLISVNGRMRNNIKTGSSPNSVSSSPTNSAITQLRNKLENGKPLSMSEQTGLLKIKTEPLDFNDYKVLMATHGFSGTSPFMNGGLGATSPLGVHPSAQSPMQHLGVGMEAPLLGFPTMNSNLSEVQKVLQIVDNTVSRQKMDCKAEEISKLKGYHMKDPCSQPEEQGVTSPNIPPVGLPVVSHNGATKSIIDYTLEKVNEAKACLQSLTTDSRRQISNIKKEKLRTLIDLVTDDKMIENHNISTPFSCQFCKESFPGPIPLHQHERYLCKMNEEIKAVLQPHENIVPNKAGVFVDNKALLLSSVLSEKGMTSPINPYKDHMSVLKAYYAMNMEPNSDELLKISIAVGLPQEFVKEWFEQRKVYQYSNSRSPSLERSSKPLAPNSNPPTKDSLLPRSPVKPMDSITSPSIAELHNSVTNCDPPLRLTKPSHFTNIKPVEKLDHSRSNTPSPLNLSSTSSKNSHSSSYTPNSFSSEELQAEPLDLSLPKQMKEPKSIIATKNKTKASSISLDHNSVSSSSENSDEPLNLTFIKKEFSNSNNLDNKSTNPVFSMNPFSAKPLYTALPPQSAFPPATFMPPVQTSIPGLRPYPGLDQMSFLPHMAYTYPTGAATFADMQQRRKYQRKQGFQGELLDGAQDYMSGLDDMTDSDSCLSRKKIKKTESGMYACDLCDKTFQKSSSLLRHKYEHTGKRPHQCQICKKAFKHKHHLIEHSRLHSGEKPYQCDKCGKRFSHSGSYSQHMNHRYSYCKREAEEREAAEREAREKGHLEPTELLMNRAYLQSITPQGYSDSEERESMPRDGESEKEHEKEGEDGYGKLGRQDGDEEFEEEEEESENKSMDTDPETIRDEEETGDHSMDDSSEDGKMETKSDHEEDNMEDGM
ZNF239, sequence (Q16600 whole entry, looked up): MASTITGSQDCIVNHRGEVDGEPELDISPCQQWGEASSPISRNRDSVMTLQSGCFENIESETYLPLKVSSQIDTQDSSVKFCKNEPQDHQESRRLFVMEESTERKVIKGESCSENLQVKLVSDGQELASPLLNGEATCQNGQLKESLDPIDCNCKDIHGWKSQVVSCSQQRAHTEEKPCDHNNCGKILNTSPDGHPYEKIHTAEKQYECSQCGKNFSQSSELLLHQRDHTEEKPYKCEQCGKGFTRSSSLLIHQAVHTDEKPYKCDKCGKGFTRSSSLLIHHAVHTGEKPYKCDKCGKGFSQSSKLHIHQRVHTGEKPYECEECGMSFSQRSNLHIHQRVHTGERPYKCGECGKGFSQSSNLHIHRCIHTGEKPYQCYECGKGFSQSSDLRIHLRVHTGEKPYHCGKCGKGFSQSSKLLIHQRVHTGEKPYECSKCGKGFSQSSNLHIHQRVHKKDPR
ZFAND6, sequence (Q6FIF0 whole entry, looked up): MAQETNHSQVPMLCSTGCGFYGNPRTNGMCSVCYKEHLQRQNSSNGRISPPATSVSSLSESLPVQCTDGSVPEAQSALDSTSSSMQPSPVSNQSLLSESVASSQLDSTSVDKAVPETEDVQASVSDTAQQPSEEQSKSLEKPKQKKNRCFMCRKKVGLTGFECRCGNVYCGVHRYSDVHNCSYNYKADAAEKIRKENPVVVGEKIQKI
ZER1, sequence (Q7Z7L7 whole entry, looked up): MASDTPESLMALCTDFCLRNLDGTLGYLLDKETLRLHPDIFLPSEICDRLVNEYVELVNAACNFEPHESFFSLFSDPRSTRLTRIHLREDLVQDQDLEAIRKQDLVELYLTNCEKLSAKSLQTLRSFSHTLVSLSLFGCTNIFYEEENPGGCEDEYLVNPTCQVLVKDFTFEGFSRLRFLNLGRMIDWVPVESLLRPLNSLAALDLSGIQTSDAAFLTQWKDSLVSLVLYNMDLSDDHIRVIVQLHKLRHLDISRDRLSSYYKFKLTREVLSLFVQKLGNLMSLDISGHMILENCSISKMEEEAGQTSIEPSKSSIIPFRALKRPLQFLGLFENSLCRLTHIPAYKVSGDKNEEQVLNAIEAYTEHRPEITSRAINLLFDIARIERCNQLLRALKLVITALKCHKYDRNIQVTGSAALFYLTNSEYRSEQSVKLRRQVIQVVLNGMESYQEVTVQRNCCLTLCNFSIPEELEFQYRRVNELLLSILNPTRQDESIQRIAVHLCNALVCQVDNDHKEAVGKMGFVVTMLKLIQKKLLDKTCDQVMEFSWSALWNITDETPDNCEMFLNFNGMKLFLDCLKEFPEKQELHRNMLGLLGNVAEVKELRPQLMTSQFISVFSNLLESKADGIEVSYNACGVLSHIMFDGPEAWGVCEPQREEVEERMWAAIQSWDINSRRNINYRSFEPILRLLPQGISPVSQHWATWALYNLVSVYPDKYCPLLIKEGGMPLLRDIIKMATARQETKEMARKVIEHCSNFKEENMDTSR

Cc1nc(Nc2n[nH]c3c2CN(C(=O)N[C@H](CN(C)C)c2ccccc2)C3(C)C)c2sccc2n1
inactive: [1] -0.149 | [2] -0.141 | [3] 0.038 | [4] 0.028 | [5] -0.059 | [6] -0.034 | [7] 0.07 | [8] -0.063 | [9] -0.01 | [10] -0.047 | [11] -0.055 | [12] -0.012 | [13] 0.231 | [14] 0.005 | [15] 0.187 | [16] -0.115 | [17] -0.018 | [18] 0.091 | [19] -0.032

CC[C@H](C)n1cc(C)c2c(C(=O)NCc3c(C)cc(C)[nH]c3=O)cc(-c3ccc(N4CCNCC4)nc3)cc21
inactive: [1] 0.173 | [2] 0.064 | [3] -0.045 | [4] -0.05 | [5] 0.04 | [6] -0.013 | [7] -0.073 | [8] -0.016 | [9] 0.055 | [10] 0.068 | [11] 0.045 | [12] -0.096 | [13] 0.02 | [14] -0.058 | [15] -0.002 | [16] 0.167 | [17] 0.076 | [18] -0.012 | [19] 0

CC[C@H](C)[C@H](NC(=O)[C@H]([C@@H](C)CC)N(C)C(C)=O)C(=O)N[C@H](C(=O)N[C@@H](CC(C)C)C(=O)[C@@]1(C)CO1)[C@@H](C)O [epoxomicin]
inactive: [1] -0.026 | [2] 0.048 | [4] 0.051 | [5] -0.045 | [6] 0.134 | [7] 0.103 | [8] -0.05 | [9] -0.033 | [10] 0.026 | [11] 0.075 | [12] -0.051 | [13] -0.06 | [14] -0.045 | [15] 0.085 | [16] -0.024 | [17] -0.271 | [18] 0.056 | [19] -0.016
active: [3] 0.345

CS(=O)(=O)CCNCc1ccc(-c2ccc3ncnc(Nc4ccc(OCc5cccc(F)c5)c(Cl)c4)c3c2)o1 [lapatinib]
inactive: [1] 0.019 | [2] -0.057 | [3] 0.038 | [4] -0.106 | [5] 0.173 | [6] -0.035 | [7] 0.016 | [8] 0.082 | [9] 0.007 | [10] -0.011 | [11] 0.018 | [12] -0.095 | [13] 0 | [14] -0.085 | [16] 0.05 | [20] -0.025 | [17] 0.09 | [18] 0 | [19] 0.018

CC1=C(C(=O)Nc2cc3cn[nH]c3cc2F)C(c2ccc(C(F)(F)F)cc2)CC(=O)N1 (stereo not given)
inactive: [1] -0.076 | [2] -0.112 | [3] 0.058 | [4] -0.013 | [5] 0.058 | [6] 0.041 | [7] 0.026 | [8] 0.088 | [9] 0.062 | [10] 0.033 | [11] -0.033 | [12] 0.283 | [13] -0.009 | [14] -0.006 | [15] -0.261 | [16] -0.003 | [17] -0.117 | [18] -0.083 | [19] 0.025

Cc1ncc(-c2ccnc(Nc3ccc(S(C)(=O)=O)cc3)n2)n1C(C)C
inactive: [1] -0.05 | [2] 0.058 | [3] -0.099 | [4] -0.031 | [5] -0.035 | [6] -0.01 | [7] -0.027 | [8] -0.033 | [9] -0.009 | [10] 0.074 | [11] -0.046 | [12] 0.275 | [13] 0.017 | [14] 0.015 | [15] -0.072 | [16] -0.054 | [17] -0.102 | [18] 0.013 | [19] -0.027

Cc1ccc2c(=O)c3ccccc3n(CCCN)c2c1C
active: [1] -0.476 | [5] -0.432 | [18] -0.285 | [19] -0.399
inactive: [2] -0.017 | [3] -0.095 | [4] 0 | [6] 0.079 | [7] -0.04 | [8] 0.024 | [9] -0.058 | [10] -0.043 | [11] -0.142 | [12] 0.011 | [13] -0.126 | [14] 0.17 | [16] -0.168 | [20] -0.196 | [17] 0.205

Fc1ccc(Cl)cc1-c1nc(Nc2ccncc2)c2nccnc2n1
inactive: [1] -0.099 | [2] -0.022 | [3] 0.003 | [4] -0.05 | [5] 0.007 | [6] 0.101 | [7] 0.018 | [8] -0.057 | [9] -0.012 | [10] -0.058 | [11] 0.168 | [12] -0.333 | [14] -0.03 | [15] 0.086 | [16] -0.002 | [17] -0.302 | [18] 0.038 | [19] 0.041
active: [13] -0.765

COc1cccc2cc(-c3nc([C@H]4CC[C@H](C(=O)O)CC4)n4ncnc(N)c34)[nH]c12
inactive: [1] 0.051 | [2] 0.067 | [3] 0.129 | [4] 0.046 | [5] -0.042 | [6] -0.039 | [7] 0.071 | [8] -0.128 | [9] 0.001 | [10] 0.05 | [11] 0.043 | [12] 0.548 | [13] -0.24 | [14] 0.099 | [15] -0.041 | [16] -0.078 | [17] -0.028 | [18] 0.01 | [19] -0.01

NC1(c2ccc(-c3nc4ccn5c(=O)[nH]nc5c4cc3-c3ccccc3)cc2)CCC1
inactive: [1] -0.127 | [2] 0 | [3] 0.019 | [4] 0.056 | [5] 0.144 | [6] 0.058 | [7] 0.043 | [8] 0.215 | [9] -0.036 | [10] -0.023 | [11] -0.045 | [12] -0.253 | [13] 0.107 | [14] -0.039 | [15] 0.151 | [16] -0.061 | [17] 0.018 | [18] -0.019 | [19] 0.046

CN1CCc2c(c3ccccc3n2Cc2ccc(C(=O)NO)cc2)C1 [Tubastatin A]
active: [3] 0.285
inactive: [1] 0.181 | [2] 0.048 | [4] 0.144 | [5] 0.077 | [6] -0.025 | [7] 0.057 | [8] 0.071 | [9] -0.028 | [10] -0.031 | [11] -0.086 | [12] 0.091 | [13] 0.275 | [14] -0.089 | [16] 0.095 | [20] -0.08 | [17] -0.126 | [18] 0.018 | [19] -0.032

Cn1cncc1[C@@](N)(c1ccc(Cl)cc1)c1ccc2c(c1)c(-c1cccc(Cl)c1)cc(=O)n2C [tipifarnib]
inactive: [1] 0.045 | [2] 0.111 | [3] 0.031 | [4] -0.09 | [5] 0.149 | [6] 0.008 | [7] -0.058 | [8] 0.01 | [9] 0.027 | [10] 0.037 | [11] -0.152 | [12] 0.178 | [13] 0.044 | [14] 0.062 | [16] 0 | [20] -0.204 | [17] 0 | [18] -0.048 | [19] -0.001

CNC(=O)c1ccc(Nc2ncc(C(F)(F)F)c(NCc3nccnc3N(C)S(C)(=O)=O)n2)cc1 [defactinib]
inactive: [1] 0.019 | [2] 0.027 | [3] 0.085 | [4] -0.045 | [5] 0.054 | [6] -0.083 | [7] -0.014 | [9] -0.013 | [10] -0.171 | [11] -0.145 | [12] -0.014 | [13] 0.161 | [14] -0.128 | [16] 0.019 | [20] -0.099 | [17] -0.046 | [18] 0.057 | [19] -0.046
active: [8] 0.558

CC(C)(O)CC(=O)NCCn1ccc2ncnc(Nc3ccc(Oc4cccc(C(F)(F)F)c4)c(Cl)c3)c21
inactive: [1] 0.034 | [2] -0.104 | [3] -0.019 | [4] 0.015 | [5] 0.065 | [6] 0.04 | [7] -0.016 | [8] -0.01 | [9] 0.084 | [10] 0.028 | [11] -0.122 | [12] 0.086 | [13] -0.002 | [14] 0.1 | [15] -0.018 | [16] -0.018 | [17] 0.101 | [18] -0.078 | [19] -0.012

CCCS(=O)(=O)Nc1ccc(F)c(C(=O)c2c[nH]c3ncc(-c4ccc(Cl)cc4)cc23)c1F [vemurafenib]
inactive: [1] 0.256 | [2] -0.033 | [3] -0.106 | [4] -0.024 | [5] -0.071 | [6] 0.021 | [7] -0.021 | [8] -0.095 | [9] -0.109 | [10] 0.029 | [11] 0.044 | [12] 0.004 | [13] 0.063 | [14] -0.087 | [16] -0.157 | [20] 0.042 | [17] 0.025 | [18] 0.012 | [19] -0.014

Source: the supplement of paper PMC10849652
